AmpC inh no detg: qHTS Inhibitors of AmpC Beta-Lactamase (assay without detergent) | P00811 | AmpC nitrocefin hydrolysis, absorbance 480 nm, 0.0001% Triton | Potency, µM (top dose mostly 57.1 µM), most hits filed as inhibitors | actives 0.52% (n = 330,000); further: nearly all actives have a fitted effect of over 20% in size
Target sequence (P00811 whole entry, looked up): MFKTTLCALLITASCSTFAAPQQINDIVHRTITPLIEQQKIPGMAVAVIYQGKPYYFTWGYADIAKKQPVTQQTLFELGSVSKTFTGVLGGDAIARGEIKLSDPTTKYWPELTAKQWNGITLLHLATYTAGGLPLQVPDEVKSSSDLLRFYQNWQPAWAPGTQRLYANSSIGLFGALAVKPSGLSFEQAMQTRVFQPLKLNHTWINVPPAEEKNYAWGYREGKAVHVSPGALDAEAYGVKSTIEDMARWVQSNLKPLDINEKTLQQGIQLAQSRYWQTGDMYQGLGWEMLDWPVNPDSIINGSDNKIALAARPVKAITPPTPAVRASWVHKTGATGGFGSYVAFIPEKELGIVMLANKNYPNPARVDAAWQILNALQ
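AmpC (5.3 nM in the dispensed reagent) in 20 mM phosphate pH 7.0 with 0.01% (detergent screen) or 0.0001% Triton X-100 was preincubated with compounds for 15 min at room temperature. Nitrocefin was then added from an 800 uM solution, and hydrolysis was followed at 480 nm.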
HCMV antiviral: qHTS Assay for inhibitors of the human cytomegalovirus (HCMV); activity change, negative = inhibition, % at 57.5 µM; AID 1259415, 2018; actives 4.5% (n = 410,000); HFF cells, HCMV-luciferase reporter, 72 h; stronger effect = lower value; in the data active means activity change below about -60%; inconclusive means no clear call, values can overlap the other calls; inactive means above about -39%
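Steps: HFFs plated, 16 h 37C; compounds added; HCMV-luciferase added to MOI 1 PFU/cell; 72 h 37C; OneGlo reagent, 5 min room temperature; luminescence read, normalized to controls.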
AmpC detergent: qHTS Inhibitors of AmpC Beta-Lactamase (assay with detergent). AmpC hydrolysis of nitrocefin, absorbance 480 nm, 0.01% Triton. actives 0.041% (n = 370,000). AID 485294, 2010. Potency, µM (series often up to 114 µM), hits mostly inhibitors; further: nearly all actives have a fitted effect of over 25% in size
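AmpC (5.3 nM in the dispensed reagent) in 20 mM phosphate pH 7.0 with 0.01% (detergent screen) or 0.0001% Triton X-100 was preincubated with compounds for 15 min at room temperature. Nitrocefin was then added from an 800 uM solution, and hydrolysis was followed at 480 nm.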
HCV inhibitor: qHTS Assay for Inhibitors of Hepatitis C Virus (HCV) | Huh7.5.1 HCVcc-Cre infection, luciferase reporter, 44 h | Potency, µM (series often up to 41.8 µM), most hits filed as inhibitors | actives 3.4% (n = 340,000)
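Cells (1,000/well) were plated 4 h before compound, then infected with HCVcc-Cre virus (~0.5 moi). After 44 h further culture, infection was read as luciferase luminescence following a 15 min substrate incubation at room temperature.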
FMDV inh: High Throughput Screening for Foot and Mouth Disease Virus Antivirals; FMDV antiviral cell-based qHTS; Potency, µM (titrated, usually from 57.9 µM), hits mostly inhibitors; actives 1.2% (n = 410,000); AID 1159524, 2015; calls by dose curve; tested in HEK293T cells; further: read-out not given here; nearly all actives have a fitted effect of over 45% in size
Hits are given with their value; n = inactive; u = inconclusive; x = not tested or not shown; ! = not active in a repeat; [ ] = dose if it differs, or a comment. Compounds with a hit are over-represented: about 7.3% of the library has one in this group of screens. Unless noted, the call rests on the fitted dose curve; in most records, active means well fitted curve in the direction sought with a large enough effect; inconclusive means small, poorly fitted or top-dose-only effect, or another doubt; inactive means no such curve, though single readings can be large; an effect the other way counts as inactive or inconclusive.

SMILES	AmpC inh no detg	HCMV antiviral	AmpC detergent	HCV inhibitor	FMDV inh
CN(C(=O)c1cccc(NC(=O)C2CCN(C(=O)OC(C)(C)C)CC2)c1)C1CCCCC1	n	n	x	10µM	u
CC(C)Cc1nnc(NC(=O)CCC(=O)N2CCN(Cc3ccc(F)cc3)CC2)s1	n	n	u	22.4µM	n
O=C(Nc1cccc([N+](=O)[O-])c1)Nc1cccc([N+](=O)[O-])c1	n	u	n	u	u
CC(=O)c1cc2c(cc1NC(=O)Cc1ccsc1)OCO2	n	n	n	5.62µM	n
COc1ccc(NC(=O)C(NS(=O)(=O)c2ccc3c(c2)CCCC(=O)N3)C(C)C)c(OC)c1 (stereo unspecified)	x	n	n	x	n
Cc1ccc(C(C)C)c(OCC(=O)Nc2ccc(C(=O)OC3CCCCC3)cc2)c1	x	n	n	x	n
Cc1csc(NC(=O)CSc2nnc(-c3ccoc3C)o2)n1	n	n	n	u	n
COC(=O)C1=C(C)N=C2SC(C#N)=C(N)N2C1c1ccc(OC)cc1 (stereo unspecified)	n	n	n	n	n
Cc1c(NC(=O)Cc2ccc(Cl)cc2)cccc1-c1nc2cccnc2s1	x	n	n	x	n
O=C1N[C@@H](Cc2c[nH]c3ccccc23)C(=O)N[C@H]1Cc1c[nH]c2ccccc12	x	x	x	x	n
COc1ccc(CNC(=O)CN(C)S(=O)(=O)c2ccc3nc(C)sc3c2)cc1	x	n	n	x	n
COc1ccc(-c2nc(C)c(CCNC(=O)c3c(F)cccc3F)s2)cc1	x	n	n	x	n
COc1ccccc1N1C(=O)c2ccc(C(=O)Nc3ccc(C(=O)O)cc3)cc2C1=O	n	n	n	n	n
CC(Oc1ccc(Cl)cc1Cl)c1nc(-c2ccc(NC(=O)c3cccnc3)cc2)no1 (stereo unspecified)	n	-72	n	11µM!	28µM
O=C(C1CCCN(S(=O)(=O)c2cccc3nsnc23)C1)N1CCCCCC1 (stereo unspecified)	n	n	u	n	n
CSc1ccc(-c2sc(Nc3ccccc3)n[n+]2-c2ccccc2)cc1	n	x	n	n	n
Cc1cc(C(=O)COc2cccnc2[N+](=O)[O-])c(C)n1Cc1ccco1	n	n	n	u	n
COc1ccc2c(c1)[C@@H](NC(C)=O)[C@H](C)[C@@H](c1ccccc1)N2C(=O)Nc1ccc(C(F)(F)F)cc1	x	n	x	x	x
CCOC(=O)C1CCN(C(=O)CCCCn2c(=O)[nH]c3ccccc3c2=O)CC1	n	-79	n	n	n
O=C(Nc1ccc(OC(F)(F)F)cc1)N1CCN(c2ccnc3cc(Cl)ccc23)CC1	n	-85	n	11µM	u
COc1ccc(N2CCN(C(=O)c3ccc(CS(=O)(=O)c4ccc(Br)cc4)o3)CC2)cc1	n	-83.8!	u	n	n
Cc1nn(-c2ccccc2)c2sc(C(=O)NC3CC3)cc12	n	n	n	12.6µM	n
COc1ccc(CNC(=O)c2cc3c(C)nc4ccccc4c3o2)c(OC)c1	n	x	n	3.2µM	u
CC(=O)Cn1ncc(Br)c(Br)c1=O	n	-105	n	u	u
Cc1sc2nc(SCC(=O)NCc3ccco3)n(Cc3ccccc3)c(=O)c2c1C	n	n	n	2.24µM	n
SMILES	AmpC inh no detg	HCMV antiviral	AmpC detergent	HCV inhibitor	FMDV inh
CC1=C(C(=O)OCCc2ccccc2)C(c2ccsc2)NC(=O)N1C (stereo unspecified)	n	-67	n	n	n
O=C(Nc1ccccc1)OCCOc1ccccc1Br	n	n	u	n	n
Cc1cc([N+](=O)[O-])ccc1NC(=O)c1ccco1	n	n	n	n	n
FC(F)(F)c1cccc(CC2CN(Cc3ccccc3)Cc3ccccc3N2c2cc(Cl)cc(Cl)c2)c1 (stereo unspecified)	x	-98.1	x	x	n
CCOC(=O)c1c(C)n(C)c2ccc(OCCN(C)C)cc12	n	n	n	n	n
Cc1cc(/C=C(\C#N)C(=O)NCCc2c[nH]c3ccccc23)c(C)n1C	25µM	n	n	n	n
Cc1cc(C(=O)COc2cccnc2[N+](=O)[O-])c(C)n1-c1ccccc1F	n	-97	u	n	n
CCc1ccc(NC(=O)N(Cc2cn(CC)c3ccccc23)C2CCCCC2)cc1	x	-104	n	x	n
O=C(CCl)Nc1cccc(Oc2cnccn2)c1	n	u	u	n	u
O=C(OC1CCOC1=O)c1ccccc1C(=O)c1ccc(Cl)c([N+](=O)[O-])c1 (stereo unspecified)	n	x	n	11µM	n
CCOC(=O)c1c(NC(=O)c2ccc(S(=O)(=O)N(C)CC3CCCO3)cc2)sc2c1CCN(C)C2 (stereo unspecified)	n	n	n	12.6µM	n
CCOc1ccc2c(c1)c(C(C)=O)c(C)n2-c1ccccc1	n	u	n	11µM	n
O=c1c2c(nc3c(-c4ccccc4)c[nH]n13)CCC2	n	n	n	u	x
CCOC(=O)N1CCN(C(=O)C2CCCN(S(=O)(=O)c3cc(C)ccc3OC)C2)CC1 (stereo unspecified)	n	n	n	n	x
CC(=O)/C(=C/Nc1ccc(Oc2ccccc2)cc1)c1ccccc1	n	-77	n	n	n
CCOC(=O)C1=C(COC(=O)c2cccnc2SC)NC(=O)NC1C (stereo unspecified)	n	u	x	u	n
O=C(NCC(c1cccnc1)N1CCN(c2ccc(F)cc2)CC1)c1cccc(Cl)c1 (stereo unspecified)	n	n	u	14µM	25µM
CCOCCCNC(=O)C(c1ccc(Cl)cc1)N(Cc1cccs1)C(=O)c1ccc(NC(C)=O)cc1 (stereo unspecified)	x	n	n	x	n
CCNC(=O)C1CCCN(C(=O)c2ccc(C)c(F)c2)CC1 (stereo unspecified)	x	n	x	x	n
Cc1cc(C)c2c(c1)c(C)cc1nnc(SCC(=O)c3ccccc3)n12	x	n	n	x	n
Cc1ccc(C(=O)N2CC=C(c3ccccc3)CC2)o1	n	n	n	11µM	n
CCOC(=O)C1=C(C)N=c2sc(=Cc3ccc(OCC(=O)O)cc3)c(=O)n2C1c1ccc(Cl)cc1 (stereo unspecified)	x	n	x	x	u
COc1cc(/C=C2/SC(=S)N(Cc3ccccc3)C2=O)cc(Cl)c1O	n	u	n	u	u
COc1cc(/C=C2\CC(C(C)(C)C)C/C(=C\c3cc(OC)c(OC)c(OC)c3)C2=O)cc(OC)c1OC (stereo unspecified)	n	-98	n	2.5µM	14µM
Cn1c(N)c(C(=O)COC(=O)c2cccc(S(=O)(=O)N3CCCCC3)c2)c(=O)n(C)c1=O	n	n	u	n	n

High-throughput results as filed in PubChem BioAssay.
